PubChem BioAssay AID1851 (National Center for Advancing Translational Sciences (NCATS), 2009)
The whole screen tested about 16,000 compounds, of which about 2,600 (16%) were called active. Roughly 20% stayed inconclusive and do not appear here. Calls follow the shape of the dose curve; as a rule, active = well fitted curve in the direction sought with a large enough effect; inconclusive = small, poorly fitted or top-dose-only effect, or effect the other way; inactive = no such curve, though single readings can be large or run the other way. These entries were drawn from the full list. Some compounds were tested as several samples or in several runs, with calls that do not always agree.

Each compound was assayed against Cytochrome P450 2D6 (Homo sapiens) (UniProt P10635) (assay: Cytochrome panel assay with activity outcomes). Settings: recombinant CYP, pro-luciferin dealkylation, luminescence, p450-cyp2d6; series mostly up to 57.1 µM; activity, negative = inhibition: at the top concentration.
% is scaled to controls: 0 for no effect and ±100 for the full control effect.

Sequence of Cytochrome P450 2D6 (Homo sapiens) (P10635 whole entry, looked up): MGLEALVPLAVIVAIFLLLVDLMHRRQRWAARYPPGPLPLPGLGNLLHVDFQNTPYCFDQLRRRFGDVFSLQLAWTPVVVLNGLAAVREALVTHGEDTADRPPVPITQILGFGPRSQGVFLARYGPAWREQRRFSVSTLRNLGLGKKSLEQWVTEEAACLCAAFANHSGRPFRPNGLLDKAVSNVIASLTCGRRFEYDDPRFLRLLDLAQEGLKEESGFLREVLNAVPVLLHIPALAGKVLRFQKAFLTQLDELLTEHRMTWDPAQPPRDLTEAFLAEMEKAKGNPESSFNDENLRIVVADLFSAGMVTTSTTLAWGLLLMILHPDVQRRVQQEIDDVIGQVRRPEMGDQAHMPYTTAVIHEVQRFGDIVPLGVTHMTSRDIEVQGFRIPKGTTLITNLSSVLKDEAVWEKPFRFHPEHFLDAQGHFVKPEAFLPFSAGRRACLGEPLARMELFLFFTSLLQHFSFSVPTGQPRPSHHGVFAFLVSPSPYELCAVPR

SMILES | AC50 | activity, negative = inhibition
COC(=O)N1CCC2(CCN(Cc3cc(C(F)(F)F)cc(C(F)(F)F)c3)CC2)CC1 | 10 µM (active) | 
CCOc1cc(/C=C2\N=C(C)OC2=O)cc(Br)c1OCC(=O)OC |  | 12.4% (inactive)
COC(=O)CC1C(=O)NCCN1C(=O)Nc1ccc(Cl)cc1 (stereo not given) |  | 4.56% (inactive)
COc1ccc(NC2=NC(=S)N(c3ccc(C)cc3)C23CCCCC3)cc1 |  | 23% (inactive)
BrC(c1cccc2ccccc12)c1cccc2ccccc12 |  | 11.2% [at 11.4 µM] (inactive)
COCCNc1ncnc2ccc(-c3cccc(NS(C)(=O)=O)c3)cc12 |  | -1.19% (inactive)
O=c1c(-c2ccc(F)cc2)nc2cnc(N3CCNCC3)nc2n1-c1ccccc1 |  | -8.75% (inactive)
O=c1cnc2cnc(N3CCNCC3)nc2n1Cc1ccc(F)cc1 |  | -9.2% (inactive)
CCc1cc2c(=O)c(-c3nc4ccccc4[nH]3)coc2cc1OC(=O)N1CCOCC1 |  | -17.4% (inactive)
CCOc1ccc(C(=O)CCC(=O)O)cc1 |  | 23.3% (inactive)
CC1(C)OCC([C@H](O)C2=CCCCC2=O)CO1 |  | 9.36% [at 11.4 µM] (inactive)
Cc1ccc(CNCC(O)(c2ccc(F)cc2)c2ccc(F)cc2)cc1 | 1 µM (active) | 
CSc1nc(C2CC2)cc(-c2cccs2)c1C#N |  | -8.47% (inactive)
CN(C)[C@H]1C(=O)C(C(=O)NCN2CCCC2)=C(O)[C@]2(O)C(=O)C3=C(O)c4c(O)cccc4[C@](C)(O)[C@H]3C[C@H]12 |  | -10.6% [at 11.4 µM] (inactive)
Cc1ccc(C(=O)Nc2cccc(-c3cnc4ccccc4n3)c2)cc1 |  | 17.8% (inactive)
CC(=O)N1CCc2cc(S(=O)(=O)CCC(=O)Nc3c(C)n(C)n(-c4ccccc4)c3=O)ccc21 |  | 9.42% (inactive)
COc1cc(C2C(C#N)=C(N)N(c3sc4c(c3C#N)CCCC4)C3=C2C(=O)CC(C)(C)C3)cc(OC)c1OC (stereo not given) |  | 9.61% (inactive)
Cc1ccc(C)c(NC(=O)Cn2c([N+](=O)[O-])cnc2C)c1 |  | -13.2% (inactive)
CC(C)C(=O)N[C@H]1CCCN1C(=O)/C=C\c1ccccc1 |  | -5.27% [at 11.4 µM] (inactive)
Cc1ccc(C(C(=O)NC2CCCCC2)N(CC2CCCO2)C(=O)CNC(=O)c2cccs2)cc1 (stereo not given) | 10 µM (active) | 
CC(=NC1CCCCC1)c1ccccc1O |  | -7.44% [at 11.4 µM] (inactive)
N#Cc1cccc(-c2nc(Nc3ccncc3)c3ccccc3n2)c1 |  | -7.94% (inactive)
C(=C1/CCCC2=C1Nc1ncnn1C2c1ccccc1)/c1ccccc1 (stereo not given) |  | 2.54% (inactive)
COC(=O)N1CCC[C@@]2(CCN(c3ncccn3)C2)C1 |  | 5.06% (inactive)
CS(=O)(=O)N1CCC[C@@]2(CCN(c3ncccn3)C2)C1 |  | 3.87% (inactive)

SMILES | AC50 | activity, negative = inhibition
Cc1ccc(OC[C@H](O)[C@H](C)NC(C)C)c2c1CCC2 | 15.8 µM (active) and inactive | 
Clc1ccccc1CSc1nnc(-c2ccncc2)o1 | 2 µM (active) | 
CC(C)(Oc1ccc(Cl)cc1)C(=O)Nc1ccncc1 | 0.0316 µM (active) | 
O=C(O)c1cc(-c2ccc(-c3ccccc3)cc2)nc2cc3ccccc3cc12 |  | -10.7% [at 11.4 µM] (inactive)
Cc1nc2cnc(Oc3cccc(Cl)c3)nc2n(CCc2ccccc2)c1=O |  | -16.3% (inactive)
C=CC[C@@H]1C=C[C@H](O/N=C\[C@@H](C)[C@H](OCc2ccccc2)C(C)C)[C@H](CO)O1 |  | -3.33% [at 11.4 µM] (inactive)
CCC/C=C(\CCC)C(NS(=O)(=O)c1ccc(Cl)cc1)c1ccccc1 (stereo not given) | 20 µM (active) | 
Cc1c(NCc2cc(Cl)ccc2O)c(=O)n(-c2ccccc2)n1C | 6.31 µM (active) | 
Cc1[nH]nc(N2CCCCCC2)c1[N+](=O)[O-] | 15.8 µM (active) | 
CC(=O)NCCNc1ncnc2ccc(-c3ccc(C(=O)N(C)C)cc3)cc12 |  | -14.3% (inactive)
CC(C)=CCC1=C(OCC(=O)O)C(=O)c2ccccc2C1=O | 3.16 µM (active) | 
O=C(COc1ccc(-c2ccccc2)cc1)N/N=C/c1ccccc1Br |  | -26.4% (inactive)
FC(F)(F)c1ccccc1-c1ccc2ncnc(NCc3cccs3)c2c1 | 10 µM (active) | 
Cc1sc2nc(SCc3nc(-c4cccs4)no3)n(-c3ccccc3)c(=O)c2c1C |  | 17.3% (inactive)
c1cncc(-c2nc(NCCN3CCOCC3)c3ccccc3n2)c1 | 10 µM (active) | 
O=C(c1ccccc1)[C@@H]1O[C@H]1c1ccc(-c2ccccc2)cc1 |  | 3.66% (inactive)
OCCNc1nc2ccccc2[nH]1 |  | 1.74% (inactive)
COc1ccccc1N1CCN(CCCCNC(=O)c2ccc(-c3ccc(C(C)=O)cc3)cc2)CC1 |  | -10.8% (inactive)
CN(C)S(=O)(=O)c1cccc(NC(=O)COC(=O)c2ccc(Br)o2)c1 |  | -18% (inactive)
O=C1c2ccccc2C(=O)N1C[C@]1(C(=O)O)NCCS1(=O)=O |  | 7.33% [at 11.4 µM] (inactive)
N[C@@H](Cc1ccccc1)C(=O)O |  | 4.66% [at 11.4 µM] (inactive)
Cc1cccc([C@@H]2CN(C)CCc3c2cc(O)c(O)c3Cl)c1 |  | -0.0741% (inactive)
CCc1ccc(N(C(=O)c2csnn2)C(C(=O)NCc2ccccc2)c2ccco2)cc1 (stereo not given) |  | -29.7% (inactive)
COc1ccc2c(Cl)cc(NC(=S)Nc3ccccc3)nc2c1 |  | -18.8% [at 11.4 µM] (inactive)
Cc1ccc(-n2ccnc2SCC(=O)N(CC(C)C)C2CCS(=O)(=O)C2)c(C)c1 (stereo not given) |  | -6.08% (inactive)
